{"source": "the supplement of paper PMC9262897", "about": "“Low-cost anti-mycobacterial drug discovery using engineered E. coli” (Nature Communications, 2022)", "note": "Structures can show the parent of a compound that is named as a salt. ± gives the standard deviation of the averaged measurements.", "data": [{"tested_on": "E. coli TESEC Mtb DapB", "test": "growth (OD600 after 10 h); higher = more growth (less inhibition)", "conditions": "arabinose induction (level): Low; compound 0.1 mM; raw OD600 reference: median of DMSO wells 0.227, cell-free background 0.041", "method": "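TESEC E. coli strains in which the native enzyme is deleted and replaced by arabinose-inducible Mtb Asd, DapB, CysH or TrpD, each grown in its selective medium. Strains were screened against the Prestwick library at 0.1 mM and 1% DMSO in 384-well format at low and high arabinose induction. Growth is read as OD600 after 10 h in triplicate.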", "values": [{"smiles": "CN1CCCC(n2nc(Cc3ccc(Cl)cc3)c3ccccc3c2=O)CC1", "note": "(stereo not given) [Azelastine HCl]", "growth": "0.191 ± 0.011"}, {"smiles": "COC(=O)Nc1nc2ccc(SC(C)C)cc2[nH]1", "note": "[Methiazole]", "growth": "0.235 ± 0.035"}, {"smiles": "CCCCNC(=O)NS(=O)(=O)c1ccc(C)cc1", "note": "[Tolbutamide]", "growth": "0.186 ± 0.012"}, {"smiles": "CS(=O)(=O)OCCCCOS(C)(=O)=O", "note": "[Busulfan]", "growth": "0.286 ± 0.024"}, {"smiles": "Fc1ccc([C@@H]2CCNC[C@H]2COc2ccc3c(c2)OCO3)cc1", "note": "[Paroxetine Hydrochloride]", "growth": "0.178 ± 0.0082"}, {"smiles": "CC1(C)O[C@@H]2C[C@H]3[C@@H]4C[C@H](F)C5=CC(=O)C=C[C@]5(C)[C@H]4[C@@H](O)C[C@]3(C)[C@]2(C(=O)CO)O1", "note": "[Flunisolide]", "growth": "0.241 ± 0.01"}, {"smiles": "CNCCc1ccccn1", "note": "[Betahistine mesylate]", "growth": "0.25 ± 0.017"}, {"smiles": "CC(C(=O)O)c1ccc(C(=O)c2cccs2)cc1", "note": "(stereo not given) [Suprofen]", "growth": "0.196 ± 0.029"}, {"smiles": "CCCCCCCCNC(C)C(O)c1ccc(SC(C)C)cc1", "note": "(stereo not given) [Suloctidil]", "growth": "0.189 ± 0.019"}, {"smiles": "CCCc1cc(C(N)=S)ccn1", "note": "[Prothionamide]", "growth": "0.221 ± 0.036"}, {"smiles": "CCC[C@@H]1C[C@@H](C(=O)N[C@@H]([C@H]2O[C@H](SC)[C@H](O)[C@@H](O)[C@H]2O)[C@@H](C)O)N(C)C1", "note": "[Lincomycin hydrochloride]", "growth": "0.179 ± 0.043"}, {"smiles": "C[C@]12CC[C@@H]3c4ccc(O)cc4C[C@@H](CCCCCCCCC[S+]([O-])CCCC(F)(F)C(F)(F)F)[C@H]3[C@@H]1CC[C@@H]2O", "note": "(stereo not given in full) [Fulvestrant]", "growth": "0.258 ± 0.091"}, {"smiles": "CN(C)CCCSC(=N)N", "note": "[Dimaprit dihydrochloride]", "growth": "0.199 ± 0.016"}, {"smiles": "CN1CCN(c2c(F)cc3c(=O)c(C(=O)O)cn4c3c2SCC4)CC1", "note": "[Rufloxacin]", "growth": "0.0509 ± 0.0014"}, {"smiles": "CC(=O)OCC(=O)[C@@]1(OC(C)=O)[C@@H](C)C[C@H]2[C@@H]3C[C@H](F)C4=CC(=O)C=C[C@]4(C)[C@@]3(F)[C@@H](O)C[C@@]21C", "note": "[Diflorasone Diacetate]", "growth": "0.221 ± 0.0089"}, {"smiles": "CS(=O)(=O)c1ccc([C@@H](O)[C@@H](CO)NC(=O)C(Cl)Cl)cc1", "note": "[Thiamphenicol]", "growth": "0.0622 ± 0.0072"}, {"smiles": "CSc1nc2cc(Cl)c(Oc3cccc(Cl)c3Cl)cc2[nH]1", "note": "[Triclabendazole]", "growth": "0.0542 ± 0.0043"}, {"smiles": "CC(C)(CO)C(O)C(=O)NCCCO", "note": "(stereo not given) [Panthenol (D)]", "growth": "0.219 ± 0.024"}, {"smiles": "Cc1onc(-c2ccccc2Cl)c1C(=O)N[C@@H]1C(=O)N2[C@@H]1SC(C)(C)[C@@H]2C(=O)O", "note": "[Cloxacillin sodium salt]", "growth": "0.208 ± 0.015"}, {"smiles": "OCCN(CCO)c1nc(N2CCCCC2)c2nc(N(CCO)CCO)nc(N3CCCCC3)c2n1", "note": "[Dipyridamole]", "growth": "0.205 ± 0.033"}, {"smiles": "CN(C)CCN(Cc1ccc(Cl)cc1)c1ccccn1", "note": "[Chloropyramine hydrochloride]", "growth": "0.208 ± 0.016"}, {"smiles": "CCCCOC(=O)c1ccc(N)cc1", "note": "[Butamben]", "growth": "0.218 ± 0.07"}, {"smiles": "Nc1c(Br)cc(Br)cc1CN[C@H]1CC[C@H](O)CC1", "note": "[Ambroxol hydrochloride]", "growth": "0.221 ± 0.029"}, {"smiles": "C[C@]12CC[C@@H]3c4ccc(OS(=O)(=O)O)cc4CC[C@H]3[C@@H]1CCC2=O", "note": "[Estropipate]", "growth": "0.195 ± 0.013"}, {"smiles": "CC(NCCC(c1ccccc1)c1ccccc1)c1ccccc1", "note": "(stereo not given) [Fendiline hydrochloride]", "growth": "0.0491 ± 0.0046"}, {"smiles": "C[C@@H]1C[C@H]2[C@@H]3C[C@H](F)C4=CC(=O)C=C[C@]4(C)[C@@]3(F)[C@@H](O)C[C@]2(C)[C@@]1(O)C(=O)COC(=O)C(C)(C)C", "note": "[Flumethasone pivalate]", "growth": "0.239 ± 0.023"}, {"smiles": "COc1cc(C(=O)NC2CCCNC2)cc(OC)c1OC", "note": "(stereo not given) [Troxipide]", "growth": "0.216 ± 0.0046"}, {"smiles": "COCCc1ccc(OCC(O)CNC(C)C)cc1", "note": "(racemic) [Metoprolol-(+,-) (+)-tartrate salt]", "growth": "0.236 ± 0.0073"}, {"smiles": "CC(Oc1c(Cl)cccc1Cl)C1=NCCN1", "note": "(stereo not given) [Lofexidine]", "growth": "0.206 ± 0.012"}, {"smiles": "N#CC(c1ccc(Cl)cc1)c1c(Cl)cc(-n2ncc(=O)[nH]c2=O)cc1Cl", "note": "(stereo not given) [Diclazuril]", "growth": "0.0496 ± 0.0011"}, {"smiles": "Cc1cc(C(C)(C)CC(C)(C)C)ccc1OCCOCC[N+](C)(C)Cc1ccccc1", "note": "[Methyl benzethonium chloride]", "growth": "0.0542 ± 0.00078"}, {"smiles": "CC(=O)CC(c1ccc([N+](=O)[O-])cc1)c1c(O)c2ccccc2oc1=O", "note": "(stereo not given) [Acenocoumarol]", "growth": "0.189 ± 0.0085"}, {"smiles": "COCC1=C(C(=O)OC(C)OC(=O)OC(C)C)N2C(=O)[C@@H](NC(=O)/C(=N\\OC)c3csc(N)n3)[C@H]2SC1", "note": "(stereo not given in full) [Cefpodoxime proxetil]", "growth": "0.285 ± 0.049"}, {"smiles": "CC(=O)OCC(=O)[C@@]12OC(C)(C)O[C@@H]1C[C@H]1[C@@H]3C[C@H](F)C4=CC(=O)C=C[C@]4(C)[C@@]3(F)[C@@H](O)C[C@@]12C", "note": "[Fluocinonide]", "growth": "0.234 ± 0.033"}, {"smiles": "COc1ccc([C@@H]2Sc3ccccc3N(CCN(C)C)C(=O)[C@@H]2OC(C)=O)cc1", "note": "[Diltiazem hydrochloride]", "growth": "0.211 ± 0.056"}, {"smiles": "CC(=O)N[C@@H](CC(=O)N[C@@H](CCC(=O)O)C(=O)O)C(=O)O", "note": "[Spaglumic acid]", "growth": "0.216 ± 0.027"}, {"smiles": "Cc1ccnc(NS(=O)(=O)c2ccc(N)cc2)n1", "note": "[Sulfamerazine]", "growth": "0.228 ± 0.018"}, {"smiles": "N=c1nc(N2CCCCC2)cc(N)n1O", "note": "[Minoxidil]", "growth": "0.209 ± 0.019"}, {"smiles": "COc1ccc2c(c1)c(CC(=O)O)c(C)n2C(=O)c1ccc(Cl)cc1", "note": "[Indomethacin]", "growth": "0.214 ± 0.073"}, {"smiles": "CN1CC2c3ccccc3Oc3ccc(Cl)cc3C2C1", "note": "(stereo not given) [Asenapine maleate]", "growth": "0.254 ± 0.026"}]}]}
